This note sets out measurements from PubChem BioAssay.

The structures appear in SMILES notation. The source made the active and inactive calls.

The subject of assay [1] is Plasmodium falciparum Sir2 (PF13_0152, Sir2A). The assay is described as follows: Plasmodium falciparum Sir2A binding compounds – biochemical, small-molecule microarray, 635 nm fluorescence, primary screen (AID 1098).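 Also: score merges spot fluorescence intensity with its signal-to-noise ratio.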 To be noted: fluorescence 635 nm, higher = more signal.
Assay [2] in a line: probe aDKK1 binding to arrayed compounds – biochemical, biotinylated probe, 635/667 nm fluorescence, primary screen (AID 1099).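 Also: score merges 667nm spot fluorescence with signal to noise across triplicate slides.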 Particulars: small-molecule microarray, higher = more signal.
Assay [3] is described as follows: probe aCHRDL2 binding to arrayed compounds – biochemical, biotinylated probe, 635/667 nm fluorescence, primary screen (AID 1100). Particulars: small-molecule microarray, higher = more signal.
Assay [4] in a line: change in splice reporter luminescence, either direction, cell-based, HEK293, spliceosome inhibition project, primary screen (AID 1101).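 Also: HEK293 cells carrying a splicing-competent luciferase reporter gene; test concentration not given here.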 To be noted: HEK293 splicing luciferase reporter, 24 h, higher = more signal, called active from +8 up or from −8 down. Background: In a reporter assay the amount or activity of a reporter protein is the signal.
In assay [5] the target is Fibroblast growth factor 10 (Homo sapiens) (UniProt O15520). The assay is described as follows: compounds binding fibroblast growth factor 10 – biochemical, small-molecule microarray, 635 nm fluorescence, primary screen (AID 1102). Particulars: FGF10 binding, fluorescence 635 nm, higher = more signal.
Fibroblast growth factor 10 (Homo sapiens), sequence (O15520 whole entry, looked up): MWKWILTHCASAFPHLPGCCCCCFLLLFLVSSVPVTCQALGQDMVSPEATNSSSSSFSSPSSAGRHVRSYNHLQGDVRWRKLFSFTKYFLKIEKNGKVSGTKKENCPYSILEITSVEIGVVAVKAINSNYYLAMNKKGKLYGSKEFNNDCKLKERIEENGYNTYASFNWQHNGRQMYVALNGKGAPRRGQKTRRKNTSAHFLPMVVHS
Assay [6] has as its system glycogen synthase kinase-3 (GSK3A per assay name; protocol says GSK3B). The assay is described as follows: compounds binding glycogen synthase kinase-3 – biochemical, small-molecule microarray, 635 nm fluorescence, GSK3A, primary screen (AID 1103). Also: the record names both GSK3A and GSK3B. To be noted: fluorescence 635 nm, higher = more signal.
Assay [7] deals with Epidermal growth factor receptor (Homo sapiens) (UniProt P00533). The assay is described as follows: compounds binding epidermal growth factor receptor – biochemical, small-molecule microarray, 635 nm fluorescence, primary screen (AID 1104).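 Also: score merges 667 nm emission intensity with spot signal to noise over triplicate slides.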 To be noted: EGFR binding, higher = more signal.
Epidermal growth factor receptor (Homo sapiens), sequence (P00533 whole entry, looked up): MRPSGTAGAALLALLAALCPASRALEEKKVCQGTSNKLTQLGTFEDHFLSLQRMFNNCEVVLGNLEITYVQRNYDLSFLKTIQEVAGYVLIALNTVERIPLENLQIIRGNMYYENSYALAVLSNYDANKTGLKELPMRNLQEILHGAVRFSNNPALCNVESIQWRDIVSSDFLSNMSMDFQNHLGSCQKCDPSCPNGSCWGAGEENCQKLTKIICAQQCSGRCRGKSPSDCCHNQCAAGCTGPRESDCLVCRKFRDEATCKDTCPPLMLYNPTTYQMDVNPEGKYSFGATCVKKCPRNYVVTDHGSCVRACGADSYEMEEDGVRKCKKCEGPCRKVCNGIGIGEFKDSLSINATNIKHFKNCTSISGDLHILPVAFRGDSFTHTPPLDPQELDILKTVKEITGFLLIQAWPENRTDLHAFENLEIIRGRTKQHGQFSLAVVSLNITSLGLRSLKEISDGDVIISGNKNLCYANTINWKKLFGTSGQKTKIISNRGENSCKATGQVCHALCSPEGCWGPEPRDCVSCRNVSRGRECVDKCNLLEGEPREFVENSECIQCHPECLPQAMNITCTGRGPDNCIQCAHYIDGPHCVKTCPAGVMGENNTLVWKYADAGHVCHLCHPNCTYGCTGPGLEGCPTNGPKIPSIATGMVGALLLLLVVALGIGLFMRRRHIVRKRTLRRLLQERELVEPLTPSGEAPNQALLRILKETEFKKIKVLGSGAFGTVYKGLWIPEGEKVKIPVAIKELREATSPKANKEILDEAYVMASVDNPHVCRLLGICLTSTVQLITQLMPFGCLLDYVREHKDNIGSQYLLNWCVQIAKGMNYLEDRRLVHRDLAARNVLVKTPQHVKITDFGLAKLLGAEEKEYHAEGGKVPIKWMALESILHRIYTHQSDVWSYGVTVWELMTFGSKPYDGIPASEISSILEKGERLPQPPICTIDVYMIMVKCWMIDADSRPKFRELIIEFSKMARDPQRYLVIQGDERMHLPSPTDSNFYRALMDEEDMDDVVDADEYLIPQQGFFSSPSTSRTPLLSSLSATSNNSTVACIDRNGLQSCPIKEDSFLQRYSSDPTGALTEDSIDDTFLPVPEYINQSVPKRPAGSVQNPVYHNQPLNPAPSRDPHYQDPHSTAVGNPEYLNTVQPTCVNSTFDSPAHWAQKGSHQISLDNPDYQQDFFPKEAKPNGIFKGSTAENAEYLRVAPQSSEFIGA
For assay [8], the target named is Follistatin-related protein 3 (Homo sapiens) (UniProt O95633). The assay is described as follows: compounds binding follistatin-related protein 3 – biochemical, small-molecule microarray, 635 nm fluorescence, primary screen (AID 1105).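 Also: score merges emission near 667 nm and signal to noise per printed spot across three slides.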 Particulars: FSTL3 binding, higher = more signal.
Follistatin-related protein 3 (Homo sapiens), sequence (O95633 whole entry, looked up): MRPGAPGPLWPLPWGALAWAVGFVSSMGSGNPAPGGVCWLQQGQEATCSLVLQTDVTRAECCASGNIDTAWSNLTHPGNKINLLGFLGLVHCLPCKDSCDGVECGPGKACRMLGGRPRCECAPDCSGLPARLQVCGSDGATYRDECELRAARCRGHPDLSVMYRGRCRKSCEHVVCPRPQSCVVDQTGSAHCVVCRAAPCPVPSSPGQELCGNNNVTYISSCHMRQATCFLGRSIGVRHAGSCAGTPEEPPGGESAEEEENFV
Assay [9] deals with Dickkopf-related protein 1 (Homo sapiens) (UniProt O94907). The assay is described as follows: small molecules binding DKK1 protein – biochemical, small-molecule microarray, 635 nm fluorescence scan, primary screen (AID 1106).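 Also: score merges emission near 667 nm with signal to noise over three replicate slides.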 Particulars: higher = more signal.
Dickkopf-related protein 1 (Homo sapiens), sequence (O94907 whole entry, looked up): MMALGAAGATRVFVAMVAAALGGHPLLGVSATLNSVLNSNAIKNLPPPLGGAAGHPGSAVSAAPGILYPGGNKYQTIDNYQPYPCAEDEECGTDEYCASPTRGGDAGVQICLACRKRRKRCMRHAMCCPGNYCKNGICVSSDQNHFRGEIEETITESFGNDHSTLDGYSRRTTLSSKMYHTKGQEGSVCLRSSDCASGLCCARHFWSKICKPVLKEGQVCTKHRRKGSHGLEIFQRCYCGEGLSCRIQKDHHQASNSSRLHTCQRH
In assay [10] the test system is Inhibin beta A chain (activin A). The assay is described as follows: small molecules binding activin A – biochemical, small-molecule microarray, 635 nm fluorescence scan, primary screen (AID 1107).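 Also: mouse activin A protein probed at 4.33 µg/mL on printed slides; score merges bound-protein fluorescence near 667 nm with spot signal-to-noise.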 Particulars: INHBA, higher = more signal.
The subject of assay [11] is Human papillomavirus type 1a protein E7 (residues 44-93). The assay is described as follows: small molecules binding HPV E7 44-93 – biochemical, small-molecule microarray, residues 44-93, 635 nm fluorescence, primary screen (AID 1108).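 Also: E7 fragment applied at 1 µg/mL in TBST for 1 h at 4 C; score combines spot fluorescence with its signal to noise ratio.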 To be noted: fluorescence 635 nm, higher = more signal.
The nature of assay [12]: hepatitis C replication reporter changes, two-sided – Huh7 cells, luciferase reporter, HCV replication inhibitor project, primary screen (AID 1109).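 Also: huh7 hepatoma cells harbouring a luciferase neomycin HCV replicon reporter; luciferase luminescence as measure of HCV replicon replication; test concentration not given here.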 Particulars: Huh7 HCV replicon luciferase reporter, 48 h; higher = more signal.
For assay [13], the target named is Left-right determination factor 2 (Homo sapiens) (UniProt O00292). The assay is described as follows: small molecules binding LEFTY2 protein – biochemical, small-molecule microarray, 635 nm fluorescence scan, primary screen (AID 1110). To be noted: higher = more signal.
Left-right determination factor 2 (Homo sapiens), sequence (O00292 whole entry, looked up): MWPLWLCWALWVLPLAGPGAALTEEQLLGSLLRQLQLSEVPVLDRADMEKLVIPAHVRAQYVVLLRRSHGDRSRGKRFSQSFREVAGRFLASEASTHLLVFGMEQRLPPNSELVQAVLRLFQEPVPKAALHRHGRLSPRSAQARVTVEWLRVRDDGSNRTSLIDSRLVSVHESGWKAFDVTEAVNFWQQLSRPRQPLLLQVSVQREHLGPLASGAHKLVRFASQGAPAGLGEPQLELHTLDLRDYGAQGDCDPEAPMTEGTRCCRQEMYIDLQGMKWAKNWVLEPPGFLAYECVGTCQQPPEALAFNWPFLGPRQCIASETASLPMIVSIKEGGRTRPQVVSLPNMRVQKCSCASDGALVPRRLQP
In assay [14] the target is Calmodulin-1 (Homo sapiens) (UniProt P0DP23). The assay is described as follows: small molecules binding calmodulin-1 with EGTA – biochemical, small-molecule microarray, Cy5-labelled CALM1, profiling panel (AID 1111).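 Also: labelled calmodulin applied in Tris saline Tween buffer holding calcium plus EGTA and DTT.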 Particulars: Cy5-CALM1 binding fluorescence, higher = more signal.
Assay [15] shares this target. The assay is described as follows: small molecules binding Ca-loaded calmodulin-1 – biochemical, small-molecule microarray, Cy5-labelled CALM1, plus calcium, artefact control for SMM control-protein annotation, profiling panel (AID 1112).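 Also: score merges spot fluorescence with signal to noise from triplicate slides.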 To be noted: Cy5-CALM1 binding fluorescence, higher = more signal.
Assay [16] in a line: probe aWnt5a binding to arrayed compounds – biochemical, biotinylated probe, 635/667 nm fluorescence, primary screen (AID 1113).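 Also: score merges 667 nm fluorescence intensity with signal-to-noise per printed feature.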 To be noted: small-molecule microarray, higher = more signal.
Assay [17] in a line: probe aShh binding to arrayed compounds – biochemical, biotinylated probe, 635/667 nm fluorescence, primary screen (AID 1114).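 Also: probe is biotin-labelled aShh protein from a stem cell growth factor screen; measures binding of labelled protein to compounds printed on the slide; score merges feature fluorescence at 667 nm with signal-to-noise.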 Particulars: small-molecule microarray, higher = more signal.
The nature of assay [18]: probe aNog binding to arrayed compounds – biochemical, biotinylated probe, 635/667 nm fluorescence, primary screen (AID 1115).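 Also: probe is biotinylated aNog protein used at 0.15 µg/mL for 1 h at 4 C; z-score combines 667 nm fluorescence of each spot with its signal to noise.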 To be noted: small-molecule microarray, higher = more signal.
Assay [19] addresses Torsin-1A-interacting protein 1 (Homo sapiens) (UniProt Q5JTV8). The assay is described as follows: compound microarray binding of lysate hLAP1 – cell lysate, small-molecule microarray, COS7 lysate, 635/667 nm fluorescence, primary screen (AID 1116). Particulars: 635 nm fluorescence, higher = more signal.
Assay [20] has as its target Alpha-bungarotoxin (Bungarus multicinctus) (UniProt P60615). The assay is described as follows: compounds binding labelled alpha-BTX control protein – biochemical, small-molecule microarray, Alexa647 label, 635/667 nm fluorescence, artefact control for SMM control protein annotation, profiling panel (AID 1117). To be noted: alpha-BTX-A647 binding fluorescence, higher = more signal.

Alpha-bungarotoxin (Bungarus multicinctus), sequence (P60615 whole entry, looked up): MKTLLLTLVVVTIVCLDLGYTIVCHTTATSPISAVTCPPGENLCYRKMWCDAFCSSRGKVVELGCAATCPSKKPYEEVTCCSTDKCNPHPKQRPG
Torsin-1A-interacting protein 1 (Homo sapiens), sequence (Q5JTV8 whole entry, looked up): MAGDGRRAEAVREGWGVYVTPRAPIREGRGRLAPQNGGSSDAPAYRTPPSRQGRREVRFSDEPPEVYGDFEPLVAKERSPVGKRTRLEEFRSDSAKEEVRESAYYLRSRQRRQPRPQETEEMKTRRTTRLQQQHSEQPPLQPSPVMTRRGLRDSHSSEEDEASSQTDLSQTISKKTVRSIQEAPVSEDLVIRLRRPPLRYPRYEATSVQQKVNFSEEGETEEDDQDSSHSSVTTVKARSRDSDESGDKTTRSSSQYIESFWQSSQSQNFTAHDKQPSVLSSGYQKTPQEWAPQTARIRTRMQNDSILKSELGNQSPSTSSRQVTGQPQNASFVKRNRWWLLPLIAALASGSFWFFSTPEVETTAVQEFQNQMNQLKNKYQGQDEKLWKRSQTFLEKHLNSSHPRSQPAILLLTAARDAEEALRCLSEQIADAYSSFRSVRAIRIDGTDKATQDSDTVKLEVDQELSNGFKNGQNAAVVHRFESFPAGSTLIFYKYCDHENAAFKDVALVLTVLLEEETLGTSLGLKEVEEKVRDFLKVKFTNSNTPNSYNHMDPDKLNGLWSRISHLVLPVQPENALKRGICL

As to `CC(C)N1CC=CC23O[C@@H]4/C=C\CCCOC(=O)C4[C@H]2C(=O)N(CCCCCCO)[C@@H]3C1=O` (stereo not given in full), the composite z-score is 1.44 in [1]; 0.0846 in assay [2]; 0.777 in assay [3]; -0.614 in assay [5]; -0.24 in [6]; -1.12 in assay [7]. The composite z-score was -1.04 in [8]; -1.08 in assay [9]; 1.03 in [10]; 0.509 in assay [11]; -1.46 in assay [13]; -0.954 in assay [14]. Also, the composite z-score was -0.488 in [15]; -0.0643 in assay [16]; -0.346 in assay [17]; 0.345 in [18]; 0.881 in assay [19]; -1.5 in [20]. Further, the z-score is 0.569 (inactive) in assay [4] and -0.276 in [12].

For `COCC(=C=CC[C@@H](O)c1ccc(OCCO)cc1)CCO`, the composite z-score in [1] was 1.67; in assay [2], -0.0695; in [3] it was -0.113; in [5], 1.27; in assay [6] it was -0.155; in assay [7], -0.265. Also, the composite z-score in [8] was 0.409; in [9], 0.299; in assay [10], 0.892; in assay [11], 0.862; in assay [13], -0.144; in assay [14], -0.0954. The composite z-score was -0.102 in assay [15]; -0.0643 in assay [16]; 0.0639 in assay [17]; -0.197 in assay [18]; 0.506 in assay [19]; 0.0305 in [20]. Further, the z-score in assay [4] is 1.12 (inactive); in assay [12] it was -0.766.

Take `COC(=O)[C@@]1(Cc2ccc(OC)cc2)[C@H]2c3cc(C(=O)N4CCCC4)n(Cc4ccc(S(C)(=O)=O)cc4)c3C[C@H]2CN1C(=O)c1ccccc1`: the composite z-score in assay [1] was determined as 0.645; in assay [2], 0.807; in [3], 1.29; in [5], 0.508; in assay [6] it was 0.401; in assay [7], 0.348. For the same compound, the composite z-score in assay [8] is -0.0139; in [9] it was -0.802; in assay [10], 0.881; in [11] it was 0.918; in assay [13], -0.0914; in assay [14] it was 2.06. Further, the composite z-score is 0.955 in assay [15]; 0.108 in [16]; 0.883 in assay [17]; -0.121 in assay [18]; 1.05 in assay [19]; 0.448 in assay [20]. Moreover, the values for the z-score in assay [4] and in [12] were 0.699 (inactive) and -0.887, respectively.

In the case of `[N-]=[N+]=NCc1ccccc1[C@@H]1OC(c2ccc(OCCCO)cc2)=N[C@]1(Cc1ccccc1)C(=O)NCCN1CCOCC1`, the composite z-score in [1] is 1.03; in assay [2], 0.657; in [3], 0.58; in [5] it was 0.868; in [6] it was 0.616; in [7], -0.102. The composite z-score is 0.567 in assay [8]; -0.383 in assay [9]; 0.798 in assay [10]; 1.42 in [11]; 0.133 in assay [13]; 1.2 in assay [14]. In addition, the composite z-score in assay [15] came to 0.558; in assay [16] it was 0.0825; in [17], 0.1; in assay [18], 0.684; in [19] it was 0.946; in assay [20], 0.63. For the same compound, the z-score in assay [4] is 0.0496 (inactive); in assay [12], -2.37.

Take `CC(C)CNC(=O)[C@@H]1c2ccccc2C(=O)N(C2CCCCC2)[C@H]1c1ccc(CO)cc1`: the composite z-score in [1] was 1.65; in assay [2] it was 0.477; in [3], 0.962; in assay [5], -0.0953; in assay [6] it was 0.185; in assay [7], -0.602. Also, the composite z-score in assay [8] is -0.333; in [9] it was -0.308; in assay [10] it was 0.0986; in assay [11], 0.0857; in [13] it was -0.276; in assay [14] it was 0.54. The composite z-score in assay [15] was 1.09; in [16] it was -0.124; in [17] it was -0.153; in [18], 0.313; in assay [19] it was 0.875; in [20], -0.624. For the same compound, the z-score in assay [4] was -1.25 (inactive); in assay [12], -0.48.

With `COc1cc(C(O)C2C=CC3C(=O)N(Cc4ccccc4)C(=O)C3N2n2cnnc2)cc(OC)c1OC` (stereo not given), the composite z-score worked out at 0.146 in assay [1]; 0.71 in [2]; 0.865 in assay [3]; 0.571 in assay [5]; 0.389 in [6]; 0.489 in assay [7]. Further, the composite z-score in [8] worked out at 0.16; in assay [9], 0.134; in assay [10], 1.23; in assay [11] it was 0.335; in [13], 0.109; in [14], 0.409. Also, the composite z-score turned out to be 0.0996 in assay [15]; 0.0751 in [16]; 0.543 in assay [17]; 0.266 in assay [18]; 0.88 in [19]; 0.971 in assay [20]. Moreover, the figures for the z-score in [4] and in [12] were -0.696 (inactive) and 0.312, respectively.

On to `COc1cc2c(cc1O)C(c1cccs1)N(Cc1sc3ccccc3c1Cl)CC2` (stereo not given), for which the composite z-score in [1] was 1.33; in assay [2], 0.525; in assay [3], 0.179; in assay [5], 1.46; in assay [6] it was 1.36; in assay [7], 0.495. Besides, the composite z-score came to 1.41 in [8]; 0.726 in [9]; 0.816 in assay [10]; 1.48 in assay [11]; 0.659 in [13]; 1.66 in assay [14]. In addition, the composite z-score is 0.334 in [15]; -0.0345 in assay [16]; 0.199 in assay [17]; 0.593 in [18]; 1.33 in [19]; 1.87 in assay [20]. Also, the z-score in assay [4] is -0.861 (inactive); in assay [12] it was -1.7.
